Results filed as inconclusive are left out. Active and inactive are the calls of the source. Calls follow the shape of the dose curve; as a rule, active = well fitted curve in the direction sought with a large enough effect; inconclusive = small, poorly fitted or top-dose-only effect, or another doubt; inactive = no such curve, though single readings can be large; an effect the other way counts as inactive or inconclusive.
Assays:
HEK293T = assay: qHTS assay to identify novel small-molecules to repurpose for Merkel cell carcinoma treatment (AID 1296009); conditions: MCC and control cell lines, CellTiter-Glo viability, 72 h; at 44.8 µM (top of the series) unless noted; also: nearly all actives have a fitted effect of over 60% in size
Outline: (§1)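 Dose-response viability screen; 72 hr exposure at 37 degree celsius; CellTiter-Glo added, 10 min room temperature, luminescence read; RLUs scaled between no-cell and DMSO wells.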

MCC-13 = assay: as above; conditions: MCC and control cell lines, CellTiter-Glo viability, 72 h; series mostly up to 46 µM
Outline: as §1

MCC-26 = assay: as above; conditions: MCC and control cell lines, CellTiter-Glo viability, 72 h; series mostly up to 46 µM
Outline: as §1

MKL-1 = assay: as above; conditions: MCC and control cell lines, CellTiter-Glo viability, 72 h; series mostly up to 46 µM
Outline: as §1

MKL-2 = assay: as above; conditions: MCC and control cell lines, CellTiter-Glo viability, 72 h; series mostly up to 46 µM
Outline: as §1

NIH3T3 = assay: as above; conditions: MCC and control cell lines, CellTiter-Glo viability, 72 h; at 44.8 µM (top of the series) unless noted
Outline: as §1

UISO = assay: as above; conditions: MCC and control cell lines, CellTiter-Glo viability, 72 h; series mostly up to 46 µM
Outline: as §1

WaGa = assay: as above; conditions: MCC and control cell lines, CellTiter-Glo viability, 72 h; series mostly up to 46 µM
Outline: as §1

C33A = assay: Primary qHTS to identify gynecologic anti-cancer compounds using libraries of approved drugs and bioactive compounds (AID 1345084); conditions: Gynecologic cancer cell panel viability, ATPlite luminescence, 48 h; series mostly up to 57.5 µM; also: nearly all actives have a fitted effect of over 55% in size
Outline: (§2)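 ATP-based viability (ATPlite), 1,000 cells/well, 16 h pre-incubation, 48 h compound at 37 C, 5% CO2, 15 min RT before read.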

CAOV3 = assay: as above; conditions: Gynecologic cancer cell panel viability, ATPlite luminescence, 48 h; series mostly up to 57.5 µM
Outline: as §2

Measured: Potency

CC(=O)OCC(=O)[C@@]1(O)[C@H](OC(C)=O)C[C@H]2[C@@H]3CCC4=CC(=O)C=C[C@]4(C)[C@@]3(F)[C@@H](O)C[C@@]21C
inactive: all assays above

CC(CC(C#N)(c1ccccc1)C(C)C)N(C)C (centres undefined)
inactive: all assays above

COC(=O)/C=C\C(=O)OC
inactive: all assays above

CCOC(=O)O[C@]1(C(=O)OCCl)CC[C@H]2[C@@H]3CCC4=CC(=O)C=C[C@]4(C)[C@H]3[C@@H](O)C[C@@]21C
not listed: CAOV3
inactive: all other assays above

O=C(Nc1ccc(S(=O)(=O)N2CCOCC2)cc1)c1cc(Cl)ccc1NS(=O)(=O)c1ccc(Cl)s1
not listed: C33A
inactive: all other assays above

Cc1ccc(C(=O)C(=O)O)cc1C
not listed: NIH3T3 | CAOV3
inactive: all other assays above

CN1CCN(N)CC1
inactive: all assays above

COc1ccc(CCC(C)=O)cc1
inactive: all assays above

O=C1NC(c2ccccc2)(c2ccccc2)C(=O)N1COP(=O)(O)O
inactive: all assays above

Nc1ncnc2c1ncn2Cc1c(F)cccc1Cl
not listed: CAOV3
inactive: all other assays above

O=C1CC2(CCCC2)CC(=O)N1CCNCC1COc2ccccc2O1 (centres undefined)
not listed: NIH3T3 | CAOV3
inactive: all other assays above

NS(=O)(=O)c1ccc(N2CCCCS2(=O)=O)cc1
inactive: all assays above

COc1ccc(/C(C)=C/C(=O)O)c(OC)c1
inactive: all assays above

O=C(O)Cn1c(=O)n(Cc2ccc(Br)cc2F)c(=O)c2ccc(Cl)cc21
inactive: all assays above

CC(C)(C)c1nnc(NS(=O)(=O)c2ccccc2)s1
not listed: NIH3T3 | CAOV3
inactive: all other assays above

CCOc1ccccc1OCC1CNCCO1 (centres undefined)
inactive: all assays above

CC(=O)c1ccc(O)c(C(N)=O)c1
inactive: all assays above

O=C(O)C(=O)Nc1cccc(-c2nn[nH]n2)c1
inactive: all assays above

CC(C)NC(=O)c1ccc(C=O)cc1
not listed: NIH3T3
inactive: all other assays above

O=C(O)/C=C(\CC(=O)O)C(=O)O
inactive: all assays above

c1ccc2c(c1)CCc1ccccc1N2
inactive: all assays above

Cc1[nH]cnc1-c1ccc(Cl)cc1
inactive: all assays above

Nc1ccc(C(=O)N2CC3CC(CN(Cc4ccccc4)C3)C2)cc1
inactive: all assays above

C[C@H]1C[C@@H]2[C@H]([C@@H](O)C[C@@]3(C)[C@H]2CC[C@]3(O)C(=O)CO)[C@@]2(C)C=CC(=O)C=C12
not listed: NIH3T3
inactive: all other assays above
